This is a sample that favours compounds with a hit; in the whole collection about 14% have one here.
Sm TGR inh: blocks Schistosoma mansoni thioredoxin glutathione reductase. Q962Y6. purified TGR, DTNB reduction, TNB absorbance 405 nm. Potency, µM (doses to about 114 µM), inactives show at the highest dose activity change, negative = inhibition, most hits filed as inhibitors. actives 3% (n = 360,000); further: potency means the concentration at half of the fitted maximal effect; nearly all actives have a fitted effect of over 60% in size
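TGR 20 nM + NADPH 100 uM (dispensed conc.), cpd preinc 15 min RT; start with NADPH (500 uM addition) then DTNB (15 mM addition). Kinetic TNB absorbance, 405 nm filter. Four-parameter Hill fit across titration.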
HCMV inh: inhibitors of human cytomegalovirus | HFF cells, HCMV-luciferase reporter, 72 h; active compounds read low | activity change, negative = inhibition, % at 57.5 µM | actives 4.5% (n = 410,000) | AID 1259415; in the data active means activity change below about -60%; inconclusive means no clear call, values can overlap the other calls; inactive means above about -39%
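Two compound doses tested in HFFs infected with HCMV-luciferase, MOI 1 PFU/cell, 72 h at 37C. Lysate luminescence read with OneGlo; data normalized against buffer-only and 10uM Salinomycin inhibitor controls.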
Pf growth 96h: P. falciparum growth inhibition at 96 hours. P. falciparum luciferase reporter growth, 96 h. Potency, µM (series often up to 28.7 µM), without a hit: at the highest dose activity change, negative = inhibition, most hits filed as inhibitors. actives 6.9% (n = 320,000); further: potency means the concentration at half of the fitted maximal effect
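Compounds incubated with erythrocytes infected by luciferase-expressing P. falciparum (2% hematocrit, 0.05% parasitemia final) for 96 hours, 37 C in 5% CO2. Growth inhibition scored as decreased luciferase luminescence.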
Pf growth 48h: inhibits P. falciparum growth in the first generation, 48 h | Potency, µM (top dose mostly 28.7 µM), for the others: at the highest dose activity change, negative = inhibition, usual class: inhibitors | actives 5.9% (n = 310,000) | P. falciparum luciferase growth in erythrocytes, 48 h | AID 504832; further: potency means the concentration at half of the fitted maximal effect
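Luciferase-expressing P. falciparum in infected erythrocytes (2% hematocrit, 0.1% parasitemia final) in RPMI 1640/0.5% Albumax were exposed to compound for 48 hours at 37 C, 5% CO2; growth read as luminescence.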
Giardia FBPA inh-1: blocks Giardia fructose-bisphosphate aldolase activity. A8B2U2. actives 0.71% (n = 290,000). Potency, µM (series often up to 59.6 µM), for the others: top-dose activity, negative = inhibition, actives largely listed as inhibitors. purified Giardia FBPA; further: potency means the concentration at half of the fitted maximal effect; nearly all actives have a fitted effect of over 55% in size
Target sequence (A8B2U2 whole entry, looked up): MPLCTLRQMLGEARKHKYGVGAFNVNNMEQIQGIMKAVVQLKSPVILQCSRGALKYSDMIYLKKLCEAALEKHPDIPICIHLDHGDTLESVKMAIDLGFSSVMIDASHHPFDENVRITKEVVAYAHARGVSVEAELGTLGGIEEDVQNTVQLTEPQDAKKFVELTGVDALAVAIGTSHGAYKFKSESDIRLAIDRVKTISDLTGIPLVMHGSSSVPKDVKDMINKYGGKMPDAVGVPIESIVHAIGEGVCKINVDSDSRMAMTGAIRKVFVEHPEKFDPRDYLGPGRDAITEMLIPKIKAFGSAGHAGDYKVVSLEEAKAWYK
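Giardia FBPA (40 nM reagent) was preincubated 10 min at RT with compound (up to 57.5 uM final), then substrate plus GAPDH/TPI/NAD/arsenate coupling system with diaphorase/resazurin was added; resorufin fluorescence (525/598 nm) was read after 20 min.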
Giardia growth: inhibitors of Giardia lamblia growth; actives 5% (n = 1,500); shares compounds with Giardia FBPA inh-1; Potency, µM (top dose mostly 57.5 µM), without a hit: top-dose activity change, negative = inhibition, most hits filed as inhibitors; Giardia lamblia trophozoite growth inhibition;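 further: potency means the concentration at half of the fitted maximal effect; trophozoites exposed to compound for 48 h at 37 °C; nearly all actives have a fitted effect of over 70% in size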
Mammalian tox: mammalian cytotoxicity of Giardia aldolase inhibitor hits | shares compounds with Giardia FBPA inh-1 | mammalian cell viability counter-screen, qHTS | Potency, µM (series often up to 57.5 µM), for the others: at the highest dose viability change, negative = toxicity, usual class: inhibitors | actives 4% (n = 1,500);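 further: Chinese hamster ovary cells used as mammalian cytotoxicity surrogate; viability measured as cellular ATP by luminescence; potency means the concentration at half of the fitted maximal effect; compound exposure lasted 48 h before reading; nearly all actives have a fitted effect of over 60% in size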
Giardia FBPA inh-2: confirmation of Giardia fructose-bisphosphate aldolase inhibitors. actives 5% (n = 1,500). purified Giardia aldolase enzyme activity, qHTS. Potency, µM (doses to about 57.5 µM), for inactives: at the top dose activity change, negative = inhibition, most hits filed as inhibitors. AID 2787. shares compounds with Giardia FBPA inh-1; further: potency means the concentration at half of the fitted maximal effect; nearly all actives have a fitted effect of over 45% in size
Rabbit FBPA inh: selectivity test for Giardia aldolase inhibitors: rabbit aldolase | shares compounds with Giardia FBPA inh-1 | Rabbit muscle FBPA enzyme inhibition, selectivity counter-screen | Potency, µM (top dose mostly 57.5 µM), inactives show at the top dose activity, negative = inhibition, most hits filed as inhibitors | actives 4% (n = 1,500); further: potency means the concentration at half of the fitted maximal effect; nearly all actives have a fitted effect of over 60% in size
GAPDH counter: counter-screen for Giardia aldolase inhibitors: GAPDH coupling enzyme | Potency, µM (doses to about 57.5 µM), inactives show top-dose activity change, negative = inhibition, actives largely listed as inhibitors | GAPDH coupling enzyme counterscreen, biochemical, qHTS | shares compounds with Giardia FBPA inh-1 | actives 6% (n = 1,500); further: potency means the concentration at half of the fitted maximal effect; nearly all actives have a fitted effect of over 55% in size
Active calls of the source: *; i = inactive; ? = inconclusive; · = no result shown; [ ] = another dose, or the depositor's remark. Unless noted, the call rests on the fitted dose curve; in most records, active means well fitted curve in the direction sought with a large enough effect; inconclusive means small, poorly fitted or top-dose-only effect, or another doubt; inactive means no such curve, though single readings can be large; an effect the other way counts as inactive or inconclusive. On the % scale 0 is the no-effect control and ±100 the full control effect.

SMILES	Sm TGR inh	HCMV inh	Pf growth 96h	Pf growth 48h	Giardia FBPA inh-1	Giardia growth	Mammalian tox	Giardia FBPA inh-2	Rabbit FBPA inh	GAPDH counter
COc1ccc(CNC(=O)c2cc(S(=O)(=O)N3CCCCC3)ccc2N2CCOCC2)cc1OC	·	-4	·	·	·	·	·	·	·	·
COC(=O)[C@H]1Cc2c([nH]c3ccccc23)[C@H](c2ccccc2)N1	-10%	-17	3%	-7%	-2%	·	·	·	·	·
Cc1ccc(C(C)C)cc1OCCn1cncn1	-19%	21	0%	0%	22µM*	-2%[10.4 µM]	10%	4%	-6%	?
CC(Sc1nc2sc3c(c2c(=O)n1-c1ccccc1)CCCC3)C(=O)O (centres undefined)	-4%	0	23%	0%	26%	·	·	·	·	·
Cc1ccc(NS(=O)(=O)c2cc(NC(=O)c3ccc4c(c3)NC(=O)CS4)ccc2C)c(C)c1	·	?	?	?	16µM*	-12%	-19%	-4%	-1%	3%
O=c1c2ccccc2[se]n1-c1ccccc1	?	-67*	?	?	7.9µM*	20µM*	?	?	22µM*	-6%
COc1ccc(CNC(=O)C(=O)Nc2c3c(nn2-c2ccccc2)CSC3)cc1	2%	-8	·	·	·	·	·	·	·	·
Cn1cnnc1SCC(=O)Nc1ccc(Cl)c(S(=O)(=O)N2CCOCC2)c1	5%	-14	?	-24%	1%	·	·	·	·	·
CSCCC(=O)Nc1nc(-c2ccccn2)cs1	-21%	28	?	?	16µM*	14µM*	-21%	-4%	-4%	-3%
Clc1cccc(OCCn2ccnc2)c1	0%	-21	i	-3%	35µM*	?	11%	11%	11%	18%
COc1ccc(C2/C=C\CN(S(=O)(=O)/C=C/c3ccccc3)CC(=O)N2Cc2ccc(F)cc2)cc1 (centres undefined)	-1%	2	?	?	4%	·	·	·	·	·
Cc1cccc(NC(=O)c2cc3c(=O)n(Cc4cccnc4)ccc3nc2C)c1	18%	-3	·	·	·	·	·	·	·	·
COc1ccc(-c2nnc(NC(=O)c3ccccc3C)o2)cc1	-17%	-12	?	?	16µM*	?	-15%	-1%	-6%	-10%
CCCC1NC(=O)c2cccnc2-n2c1nc1cc(F)c(F)cc1c2=O (centres undefined)	·	-1	·	·	·	·	·	·	·	·
CC(C)n1c(=O)[nH][nH]c1=S	-28%	-31	0%	1%	18µM*	-4%[10.4 µM]	3%	-10%	32µM*	-16%
Cc1ccsc1C(=O)NNC(=O)c1csc(N2CCOCC2)n1	1%	-5	23%	84%	·	·	·	·	·	·
C=CCNC(=O)CN1CCC(n2c(C)nc3cc(C(F)(F)F)ccc32)CC1	-8%	0	49%	·	0%	·	·	·	·	·
Cc1cc(C)c(OCC(=O)NCCCn2nc(C)cc2C)c(C)c1	-4%	-10	?	?	·	·	·	·	·	·
O=c1cc(CN2CCN(Cc3ccccc3)CC2)c2ccc(O)c(O)c2o1	?	9	?	·	18µM*	-28%	-28%	?	?	-24%
